SARS 3CLpro inh: SARS-CoV 3CLpro protease inhibition. inhibition, % at 6 µM. P0C6X7. recombinant SARS-CoV 3CLpro, quenched FRET peptide cleavage. hit rate 0.14% among 290,000; in the data active means inhibition above about 12%
MazF activator: increases E. coli MazEF RNase cleavage of RNA; FAM/BHQ RNA-DNA oligo cleavage fluorescence, 5 h; hit rate 0.32% among 350,000; activation, % at 20 µM; P0AE70; in the data active means activation above about 50%
Target sequence (P0AE70 whole entry, looked up): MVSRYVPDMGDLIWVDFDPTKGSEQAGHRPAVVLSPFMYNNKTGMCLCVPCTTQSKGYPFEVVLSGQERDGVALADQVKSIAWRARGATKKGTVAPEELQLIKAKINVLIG
CCHFV vOTU inh: CCHFV vOTU protease inhibition; Pep-AMC fluorescence; hit rate 0.55% among 370,000; AID 651958; inhibition, % at 11.5 µM; in the data active means inhibition above about 30%; further: 0% = vehicle wells with enzyme and 100% = no enzyme wells
BJeLR lethal: BJeLR cell viability loss. inhibition, % (test concentration not listed). hit rate 0.17% among 300,000. BJeLR (HRASV12) viability, CellTiter-Glo ATP luminescence, 48 h. AID 1554; in the data active means inhibition above about 50%
DUSP3 inh: blocks human VHR1 dual specificity phosphatase; P51452; recombinant VHR phosphatase, pNPP absorbance; inhibition, % at 13.3 µM; hit rate 0.52% among 290,000; AID 1654; in the data active means inhibition above about 50%
Target sequence (P51452 whole entry, looked up): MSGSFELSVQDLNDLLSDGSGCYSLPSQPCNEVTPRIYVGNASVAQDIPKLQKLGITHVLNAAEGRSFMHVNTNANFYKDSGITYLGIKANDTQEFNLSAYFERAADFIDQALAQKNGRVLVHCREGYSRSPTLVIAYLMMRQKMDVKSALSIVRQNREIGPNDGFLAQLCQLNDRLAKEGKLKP
Numbers without * were called inactive; i = inactive; . = no result given; + = active, no number. Sampled rows, rich in hits. Any-hit rate of the full collection: about 1.4%.

SMILES	SARS 3CLpro inh	MazF activator	CCHFV vOTU inh	BJeLR lethal	DUSP3 inh
NC(=S)N/N=C/c1ccccc1	3.2	4.9	3.3	3.3	19.2
S=C(NCc1ccncc1)Nc1ccccc1	-0.1	-8.0	-9.6	6.7	19.1
COC(=O)[C@]12C[C@H](CC(=O)NCCC(C)C)C(=O)N(Cc3ccc(Cl)cc3Cl)C1=C[C@H](COCc1ccccc1)O[C@@H]2C	.	.	8.7	.	.
COc1ccccc1NC(=O)N(CCN(C)C)Cc1cc2cc(C)ccc2[nH]c1=O	-0.5	3.5	0.6	-5.3	51.6*
Cc1ccccc1CN1CCCCC(NC(=O)c2ccccc2C(F)(F)F)C1=O (stereo not drawn)	.	.	3.8	.	.
Cc1cc(NC(=O)CCC(=O)N(Cc2ccco2)C(C(=O)NC2CCCC2)c2ccccc2C)no1 (stereo not drawn)	1.6	54.9*	6.2	1.2	-0.1
COC(=O)[C@]12C[C@H](CC(=O)NCC3CCCCC3)C(=O)N(Cc3cccc4ccccc34)C1=C[C@H](C(C)C)O[C@@H]2C1CC1	.	.	16.3	.	.
COc1cccc(C(=O)N(CCN2CCOCC2)Cc2ccc(OC)c(OC)c2)c1	.	.	4.2	.	.
Cc1cc(C)c(NC(=O)COC(=O)C2CCN(c3ccc(C(F)(F)F)cn3)CC2)c(Cl)c1	.	-5.8	17.1	-0.7	.
O=C(NCc1ccco1)C1CCCN(S(=O)(=O)c2ccc(F)cc2)C1 (stereo not drawn)	.	.	6.7	.	.
Nc1c(C(=O)c2ccccc2)sc2nsc(SCCN3CCOCC3)c12	5.9	126.7*	2.0	6.2	29.8
O=C(NCc1c(F)cccc1F)C1CCCN(c2ncccn2)C1 (stereo not drawn)	.	.	10.2	.	.
Cc1cccc(NC(=S)N/N=C/c2cccc([N+](=O)[O-])c2)c1	-1.0	58.0*	.	9.9	9.7
O=c1[nH]c(CN2CCOCC2)nc2ccccc12	3.1	1.5	10.3	3.0	13.2
O=C(OCc1cn(Cc2c(F)cccc2F)nn1)N1CCOCC1	.	.	-6.5	.	.
CN1C(=O)/C(=C/c2ccc(OCc3cccc(F)c3)cc2)NC1=S	4.0	2.7	-12.5	-6.1	0.1
CN(CCOC(=O)CSc1ccccc1)C1CN(Cc2cn(Cc3ccccc3F)nn2)S(=O)(=O)C1 (stereo not drawn)	.	.	-9.0	.	.
COC1=C(Br)C(=O)c2ncccc2C1=O	.	5.8	100.7*	.	.
CN1C(=O)C(C)(C)c2cc(S(=O)(=O)NCc3ccc(C(=O)NCc4ccco4)cc3)ccc21	-2.9	139.7*	-4.4	2.2	9.5
COCCNC(=O)/C(C#N)=C1\N=C(NC(=O)c2ccco2)c2ccccc21	.	7.6	20.3	.	.
O=C(CNC(=O)/C=C/c1ccccc1)N=Nc1c(O)n(Cc2ccccc2)c2ccccc12	0.3	.	-8.1	-2.1	56.2*
COc1cc2[nH]c(=O)n(Cc3ccc(C(=O)NC4CCCC4)cc3)c(=O)c2cc1OC	-4.5	87.5*	-8.1	2.4	19.6
O=C(c1ccc(NS(=O)(=O)c2ccc(F)cc2)cc1)N1CCOCC1	.	5.6	33.1*	-7.8	.
COc1cc2[nH]c(C(=O)Nc3ccc(F)cc3)cc2c(OC)c1OC	-1.1	.	3.1	3.7	52.6*
CCOc1cccc(CN2CCC(CCC(=O)NC3CC3)CC2)c1O	-4.5	-3.0	-15.2	-10.2	51.3*
SMILES	SARS 3CLpro inh	MazF activator	CCHFV vOTU inh	BJeLR lethal	DUSP3 inh
O=Cc1ccc2ccc3cccnc3c2n1	4.1	1.4	-10.5	0.9	56.9*
CCC(C)NC(=O)Nc1ccccc1F (stereo not drawn)	2.3	2.8	2.8	-8.4	1.3
Cc1cc(C)nc(N2CCCC(C(=O)NC3CC3)C2)n1 (stereo not drawn)	0.4	-4.5	-8.3	-4.3	52.9*
CN1CCc2c(sc3c2C(=O)NC(c2ccccc2)N3)C1 (stereo not drawn)	-3.9	-70.3	-18.8	2.9	-8.4
CCOc1ccc(N2CC(C(=O)Nc3ccc(S(=O)(=O)N4CCCC4)cc3)CC2=O)cc1 (stereo not drawn)	0.8	8.9	13.9	-2.6	55.2*
CCOC(=O)CCCCCC(=O)Nc1ccc2c(c1)C(=O)N([C@@H](C)CO)C[C@@H](C)[C@H](CN(C)C(=O)Nc1ccccc1)OCCCC[C@H](C)O2	.	-5.7	10.8	.	.
O=C(N/N=C/c1ccc(OC(=O)c2cccs2)cc1)c1ccccn1	-5.2	-10.4	0.4	1.5	52.8*
Cc1ccc(S(=O)(=O)N(C)CC(=O)O/N=C(\N)c2ccccn2)cc1	2.2	60.9*	-8.4	-7.3	10.4
CC1(C)CC(=O)c2c(nc(SCC(=O)Nc3nsc(-c4ccccc4)n3)c(C#N)c2-c2ccccc2)C1	3.8	-48.0	-3.5	58.6*	20.0
COC(=O)[C@]1(CNC(C)=O)CC(=O)N(C)[C@@H]1c1ccccc1	.	.	-4.5	.	.
Cc1cccc(Nc2nc(N)nc(CCl)n2)c1	-3.3	6.5	-8.5	94.0*	1.1
Cn1c(=O)c(Nc2ccc(O)cc2)c2c3c(cccc31)C(=O)c1ccccc1-2	0.2	64.5*	11.9	-5.3	16.8
O=c1c2nncn2c2cc(C(F)(F)F)ccc2n1CCNc1ncc(C(F)(F)F)cc1Cl	-2.3	-0.5	-11.1	-2.2	12.7
O=C(CNC(=O)N1CC(=O)Nc2ccccc21)Nc1ccccc1F	-1.9	-14.8	14.4	-2.8	9.2
O=C(CN1C(=O)NC2(CCCc3ccccc32)C1=O)N1CCN(C(=O)c2ccco2)CC1 (stereo not drawn)	-11.3	-3.5	-0.3	-3.5	54.3*
CCCCCCCCN1C(=O)[C@H](CC(=O)N2CCOCC2)C[C@@]2(C(=O)OC)CC(C)(C)CC=C12	.	.	29.2	.	.
CCOC(=O)c1nn(-c2ccccc2)c(=O)c2c(N)scc12	-2.9	5.8	37.1*	.	5.0
O=Nc1c(O)ccc2cc(S(=O)(=O)O)ccc12	.	5.8	.	.	.
COCCCNC(=O)c1ccc2c3c(onc13)-c1ccccc1C2=O	7.8	i	.	51.4*	5.4
COc1ccc(Nc2nc3ccccc3nc2-n2nc(C)cc2C)cc1	-4.6	178.1*	3.8	4.7	28.5
O=C1C=C(c2cccs2)C[C@H](c2ccccc2)[C@H]1n1nnc([N+](=O)[O-])n1	-0.4	4.4	4.9	82.6*	-1.6
CCCCn1cnc2c(c(-c3ccccc3)c(-c3ccccc3)n2Cc2ccco2)c1=N	6.2	20.2	7.1	62.3*	0.0
COc1ccc([C@H]2OC(=O)C[C@H]2C(=O)N2CCN(C(=O)C3CCCO3)CC2)cc1OC (stereo partly drawn)	.	.	1.5	.	.
O=C(O)CN1C(=O)/C(=C/c2ccc(SCc3ccccc3)o2)SC1=S	-4.1	123.0*	13.9	.	48.4
CCOc1ccccc1NC(=O)CNC(=O)N1CC(=O)Nc2ccccc21	-5.1	2.6	17.3	6.7	51.2*
CCn1c(=O)n(CC)c2cc(N3CCCC3)c(NC(=O)c3ccc(C)cc3)cc21	2.9	4.2	-7.2	5.2	56.3*
